From PubChem BioAssay AID1508622 (National Center for Advancing Translational Sciences (NCATS), 2021)
Unmarked numbers belong to inactive results. Active and inactive are the calls of the source. The call rests on the fitted dose curve; in most records, active means well fitted activation curve with a large enough effect; inconclusive means small, poorly fitted or top-dose-only effect; inactive means no such curve, though single readings can be large or run the other way.

Assay: Confirmatory qHTS for Identification of Small Molecule Activators of Huntingtin-Antisense Promoter Activity
Conditions: HEK293 HTT-AS promoter firefly luciferase reporter, 24 h; series mostly up to 57.5 µM; activity change, positive = activation: at the top concentration
In short: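 2,500 luciferase reporter HEK293 cells/well; 24 h culture; cpds up to 57.5 uM final, PTC124 50 uM ctrl; 24 h, 37C; Dual-Glo FLuc reagent, 10 min RT; lum. Norm.: vehicle 0%, zero RLU -100%.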
Potency means the concentration at half of the fitted maximal effect.

SMILES	activity change, positive = activation	Potency
COC(=O)c1ccccc1NC(=O)Cn1nc(C(F)(F)F)c2c1CCCC2	-16.2%	–
COc1ccc(OC)c(CCNC(=O)C(C)n2nc(C)c3c(C)n(-c4ccc(C)cc4)nc3c2=O)c1 (stereo not drawn)	-82.6%	–
CCC(C(=O)NCCc1cc(OC)ccc1OC)n1nc(C)c2c(C)n(-c3ccccc3)nc2c1=O (stereo not drawn)	-49.5%	–
CCCCOc1ccc(CNC(=O)c2cc3n(n2)CCCN(Cc2ccc(C)cc2)C3=O)cc1	-89.4%	–
COc1ccc(-c2noc(Cn3c(=O)c4ccccc4n(CC(=O)Nc4cccc(C(F)(F)F)c4)c3=O)n2)cc1	-22.2%	–
Cc1ccccc1Cc1c(C)nc2c(-c3ccccc3)c(C)[nH]n2c1=O	-38.5%	–
CCOC(=O)C1=C(CN2CCN(c3ccccc3F)CC2)NC(=O)NC1c1ccc(OC)cc1 (stereo not drawn)	-66.6%	–
COc1cc(OC)c(N(C)C(=O)c2cn(C3CCCC3)c(=O)c3c2c2ccccc2n3C)cc1Cl	-45%	–
CCOc1ccc(S(=O)(=O)N(C(C)=O)c2ccc3oc(C)c(C(=O)OC)c3c2)cc1	-92.6%	–
Cc1ccccc1C(=O)Nc1sc2c(c1C(=O)O)CCC(C(C)(C)C)C2 (stereo not drawn)	-32.5%	–
O=C1C2=C(Nc3ccccc3SC2c2ccc(C(F)(F)F)cc2)c2ccccc21 (stereo not drawn)	-61.3%	–
COc1cccc(CNC(=O)c2cc3c(-c4ccccc4F)nn(C)c3s2)c1	-33.5%	–
Cc1ccccc1C(=O)NCc1ccc2c(c1)CCN2C(=O)c1ccccc1	-51%	–
CCC(C(=O)NCc1ccc(OC)c(OC)c1)n1nc(C)c2c(C)n(-c3ccc(C)cc3)nc2c1=O (stereo not drawn)	-57.8%	–
COc1cc(NS(=O)(=O)c2ccc(-c3cc(C)no3)cc2)cc(OC)c1	-94%	–
CCCCN1C(C(=O)c2ccccc2)=C(OC(=O)CC)c2ccccc2S1(=O)=O	-43.1%	–
COc1ccccc1N1CCN(C(CNC(=O)C(=O)NCc2ccc(C)cc2)c2cccnc2)CC1 (stereo not drawn)	-81.1%	–
O=C(NCc1ccc(F)cc1)C1CCN(C(=O)c2ccc(-n3ccc4ccccc43)s2)CC1	-30.5%	–
Cc1nc(C)c(-c2ccc(SCC(=O)Nc3ccc(F)c(F)c3)nn2)s1	-50.1%	–

SMILES	activity change, positive = activation	Potency
COc1cc2c(cc1OC)C(COc1ccc(C(C)C)cc1)N(C(=O)COc1ccccc1)CC2 (stereo not drawn)	-20.4%	–
CCCCN1CC(c2nc3ccccc3n2CCCCOc2ccc(C)c(C)c2)CC1=O (stereo not drawn)	-42.6%	–
COc1cccc(C(=O)NC(c2ccc(Cl)cc2)c2cc(Cl)c3cccnc3c2O)c1 (stereo not drawn)	-28.6%	–
CCc1ccc(NC(=O)c2ccc(F)c(S(=O)(=O)N3CCN(c4cc(C)ccc4C)CC3)c2)cc1	-15.1%	–
Cc1cc(C)cc(NC(=O)CCCn2c3ccccc3c(=O)c3ccccc32)c1	-35.3%	–
CCc1ccc(CN(Cc2ccco2)C(=O)COc2ccccc2Cl)cc1	-8.92%	–
COc1cccc(N2CCN(C(=O)c3cccc(-n4c(C)nc5cccnc54)c3)CC2)c1	-84.3%	–
Cc1cccc(C)c1NC(=O)c1ccc2nc(CCc3ccccc3)oc2c1	-26.4%	–
COc1cc(CN2CCc3nc(N4CCN(c5ccccc5F)CC4)ncc3C2)ccc1OC(C)C	-71.5%	–
CCOc1ccc(CCNC(=O)C(CC(C)C)N2Cc3ccccc3C2=O)cc1OCC (stereo not drawn)	-50.7%	–
Cc1ccc(Cl)cc1-n1ncc2c(NC3CCCCC3)ncnc21	-26%	–
COc1ccc(Cn2c(SCc3ccc(C(=O)NC4CCCCC4)cc3)nc3ccncc32)cc1	-30.4%	–
COc1cccc(NC(=O)/C(C#N)=C\c2cn(Cc3ccc(C)cc3)c3ccccc23)c1	-35.9%	–
Cc1ccc(NCc2cccn2-c2nnc(N3CCC(C(=O)NCCC(C)C)CC3)s2)cc1	-47.9%	–
COc1cc(NC(=O)NC(C)c2c(-n3cccc3)sc3c2CCCC3)cc(OC)c1OC (stereo not drawn)	-35.3%	–
Cc1c(NS(C)(=O)=O)cccc1-c1nc2ccccc2s1	-34.9%	–
COc1ccc2c(c1)CCc1c(C(=O)Nc3c(C)nn(Cc4ccccc4C)c3C)noc1-2	-30.5%	–
O=C(C=Cc1ccc(CN(CCO)CCc2c[nH]c3ccccc23)cc1)NO	–	2130 nM (active)
O=C(Nc1ccccc1)C1CCN(S(=O)(=O)c2ccc3[nH]c4c(c3c2)CCCCC4)CC1	-35%	–
